A short description of assay [1]: qHTS assay to identify small molecule agonists of the RXR signaling pathway - cell viability counter screen (AID 1159529). Further: nearly all actives have a fitted effect of over 50% in size. Further: potency means the concentration at half of the fitted maximal effect. In a few lines:
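Tox21 10K compounds were tested for cytotoxicity against GeneBLAzer RXR-alpha HEK 293T cells grown in 2% charcoal-stripped FBS. Exposure lasted 16 hr at 37 C, 5% CO2; viability read by CellTiter-Glo luminescence.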

Assay [2] can be described thus: qHTS assay to identify small molecule antagonists of the retinoid acid receptor (RAR) signaling pathway - cell viability counter screen (AID 1159551). Further: nearly all actives have a fitted effect of over 35% in size. Further: potency means the concentration at half of the fitted maximal effect. In a few lines:
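C3RL4 RARE-luciferase line; cpds + retinol 1 uM final, 6 h, 37 C/5% CO2; CellTiter-Glo ATP luminescence, 30 min RT.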

A short description of assay [3]: qHTS assay to identify small molecule antagonists of the retinoic acid receptor (RAR) signaling pathway (AID 1159552; further: nearly all actives have a fitted effect of over 50% in size; further: potency means the concentration at half of the fitted maximal effect). In a few lines: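 Overnight-plated C3RL4 reporter cells get compound, then retinol to 1 uM final; plates sit 6 hr at 37 C, 5% CO2. A luciferase reagent is added and light output recorded after 30 min at room temperature.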
The target in assay [4] is Luciferin 4-monooxygenase (Photinus pyralis) (UniProt P08659). The experiment in a line: qHTS assay to identify small molecule inhibitors of firefly luciferase (AID 1224835). Further: nearly all actives have a fitted effect of over 25% in size. Further: potency means the concentration at half of the fitted maximal effect. In a few lines: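 Quantitative HTS format; KM concentrations of both substrates. Purified P. pyralis FLuc activity quantified from luminescence images.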
Assay [5] is described as follows: qHTS assay to identify small molecule agonists of the constitutive androstane receptor (CAR) signaling pathway - cell viability counter screen (AID 1224836). Further: nearly all actives have a fitted effect of over 45% in size. Further: potency means the concentration at half of the fitted maximal effect. Put shortly: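 Fluorescence from CellTiter-Fluor indicates live cells after 23 h exposure. The human hepatoma line expresses hCAR and a CYP2B6-2.2kb reporter. Incubation medium contains 0.75 uM PK11195 (final).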

Assay [6] is described as follows: qHTS assay to identify small molecule antagonists of the constitutive androstane receptor (CAR) signaling pathway - cell viability counter screen (AID 1224837). Further: nearly all actives have a fitted effect of over 45% in size. Further: potency means the concentration at half of the fitted maximal effect. In a few lines: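 Read-out: CellTiter-Fluor fluorescence after 23 hr at 37 C/5% CO2. Cells: HepG2 double-stable for hCAR and CYP2B6-2.2kb. Compounds tested at 15 concentrations in the presence of CITCO, final concentration 50 nM.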

The target in assay [7] is Nuclear receptor subfamily 1 group I member 3 (Homo sapiens) (UniProt Q14994). Description: qHTS assay to identify small molecule antagonists of the constitutive androstane receptor (CAR) signaling pathway (AID 1224838).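 Further: HepG2 cells stably expressing hCAR with CYP2B6 luciferase reporter stimulated by CITCO; nearly all actives have a fitted effect of over 40% in size.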 Further: potency means the concentration at half of the fitted maximal effect. Put shortly:
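Read-out: ONE-Glo luciferase luminescence after 30 min at room temperature. HepG2-CYP2B6-hCAR double-stable cells, compounds in 15-point titration plus 50 nM CITCO final, 24 h at 37 C/5% CO2.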

For assay [8] the target is unchanged. Description: qHTS assay to identify small molecule agonists of the constitutive androstane receptor (CAR) signaling pathway (AID 1224839). Further: nearly all actives have a fitted effect of over 15% in size. Further: potency means the concentration at half of the fitted maximal effect. Put shortly:
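Stable hCAR/CYP2B6-2.2kb HepG2 line in DMEM with 10% FBS; compounds (15 concentrations) and 0.75 uM PK11195 final, 24 h at 37 C/5% CO2, then ONE-Glo luminescence after 30 min.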

Assay [9] in a line: qHTS assay to identify small molecule antagonists of the estrogen related receptor signaling pathway with the pleiotropic PPARgamma coactivator (PGC) from Tox21 10K library - cell viability counter screen (AID 1224840; active means well fitted cell-killing curve with a large enough effect in the repeat runs, not every such curve was filed as active; further: nearly all actives have a fitted effect of over 40% in size; further: potency means the concentration at half of the fitted maximal effect). Put shortly:
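Fluorescence read-out of CellTiter-Fluor viability reagent, added after cells had been exposed to compound in DMSO for 17.5 h at 37 C; 30 min development at 37 C/5% CO2. Cells: PGC/ERR line, 2,000/well.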

The nature of assay [10]: qHTS assay to identify small molecule antagonists of the estrogen related receptor (ERR) signaling pathway from Tox21 library - cell viability counter screen (AID 1224834). Further: nearly all actives have a fitted effect of over 30% in size. Further: potency means the concentration at half of the fitted maximal effect. In a few lines: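 Multiplexed viability counter screen in ERR cells: 17.5 h compound exposure at 37 C, CellTiter-Fluor added, 30 min at 37 C/5% CO2, fluorescence read.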
Assay [11] is described as follows: qHTS assay to identify small molecule antagonists of the estrogen related receptor signaling pathway with the pleiotropic PPARgamma coactivator (PGC) from Tox21 10K library (AID 1224841; call rule not given here; further: actives are mostly falling curves and most rising ones were filed inactive; nearly all actives have a fitted effect of over 50% in size; further: potency means the concentration at half of the fitted maximal effect). In a few lines: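 Luminescence read-out (One-Glo luciferase reagent, 30 min at room temperature) from PGC/ERR cells exposed to DMSO-dissolved test compounds for 18 h at 37 C; cells, 2,000 per well, had been preincubated 6 h before compound transfer.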

Assay [12] concerns the target Thyrotropin receptor (Homo sapiens) (UniProt P16473). Description: qHTS assay to identify small molecule agonists of the thyroid stimulating hormone receptor (TSHR) signaling pathway (AID 1224843; calls by dose curve; further: nearly all actives have a fitted effect of over 45% in size; further: potency means the concentration at half of the fitted maximal effect). Put shortly:
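Using 15 concentrations per compound in triplicate, cAMP production was monitored in TSHR-HEK293 cells after 30 min compound incubation at RT; HTRF reagents followed, with fluorescence intensity recorded after 1 h.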

Assay [13] is described as follows: qHTS assay to identify small molecule agonists of the estrogen related receptor signaling pathway with the pleiotropic PPARgamma coactivator (PGC) from Tox21 10K library (AID 1224842). Further: nearly all actives have a fitted effect of over 15% in size. Put shortly: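 PGC/ERR reporter cells (NTP line) were seeded 2,000 per well, rested 6 h at 37 C/5% CO2, then pin-dosed with compounds in DMSO for 18 h at 37 C; luciferase read by One-Glo luminescence after 30 min at room temperature.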

Drawing on PubChem BioAssay (Tox21), this text covers Potency for 10 compounds.

Structures are written as SMILES. “And” between values parts separate entries of the source, which are not always exact repeats. Equal entries are not always repeated. Records with an inconclusive call do not appear. Unmarked numbers belong to inactive results. The source made the active and inactive calls. Unless noted, the call rests on the fitted dose curve; in most records, active means well fitted curve in the direction sought with a large enough effect in the repeat runs; inconclusive means weak or mixed curves; inactive means no such curve, though single readings can be large; an effect the other way counts as inactive or inconclusive.

Chain of Nuclear receptor subfamily 1 group I member 3 (Homo sapiens) (Q14994 whole entry, looked up): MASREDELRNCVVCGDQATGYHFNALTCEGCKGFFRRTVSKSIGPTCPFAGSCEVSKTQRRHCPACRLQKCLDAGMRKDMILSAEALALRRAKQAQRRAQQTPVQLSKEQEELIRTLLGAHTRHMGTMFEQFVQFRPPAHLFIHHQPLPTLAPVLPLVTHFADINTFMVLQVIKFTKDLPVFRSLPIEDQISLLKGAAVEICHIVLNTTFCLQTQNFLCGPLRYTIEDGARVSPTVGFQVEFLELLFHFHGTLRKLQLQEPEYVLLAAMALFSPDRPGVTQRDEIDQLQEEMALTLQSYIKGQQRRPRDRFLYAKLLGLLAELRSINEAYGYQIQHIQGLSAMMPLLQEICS
Chain of Thyrotropin receptor (Homo sapiens) (P16473 whole entry, looked up): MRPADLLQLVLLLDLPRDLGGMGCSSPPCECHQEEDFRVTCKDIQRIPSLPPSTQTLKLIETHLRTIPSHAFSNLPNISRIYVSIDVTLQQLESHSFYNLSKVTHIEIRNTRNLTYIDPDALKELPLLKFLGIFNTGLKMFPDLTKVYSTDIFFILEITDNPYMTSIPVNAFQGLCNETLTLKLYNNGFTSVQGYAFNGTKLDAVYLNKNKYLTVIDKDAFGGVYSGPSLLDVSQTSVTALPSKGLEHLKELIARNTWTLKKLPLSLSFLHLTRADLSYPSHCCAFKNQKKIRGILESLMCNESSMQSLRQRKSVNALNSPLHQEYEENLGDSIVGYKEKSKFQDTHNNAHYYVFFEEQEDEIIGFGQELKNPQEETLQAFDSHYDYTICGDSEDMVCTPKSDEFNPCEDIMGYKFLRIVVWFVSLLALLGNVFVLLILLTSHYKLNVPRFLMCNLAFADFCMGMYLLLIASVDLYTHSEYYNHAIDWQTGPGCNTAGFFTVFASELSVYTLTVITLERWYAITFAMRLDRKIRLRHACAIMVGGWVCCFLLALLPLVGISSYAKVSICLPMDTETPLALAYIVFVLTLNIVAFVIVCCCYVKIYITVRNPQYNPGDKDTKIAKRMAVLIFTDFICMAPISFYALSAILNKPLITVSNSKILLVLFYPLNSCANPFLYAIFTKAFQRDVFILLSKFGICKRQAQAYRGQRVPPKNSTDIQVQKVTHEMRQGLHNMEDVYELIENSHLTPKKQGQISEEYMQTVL
Chain of Luciferin 4-monooxygenase (Photinus pyralis) (P08659 whole entry, looked up): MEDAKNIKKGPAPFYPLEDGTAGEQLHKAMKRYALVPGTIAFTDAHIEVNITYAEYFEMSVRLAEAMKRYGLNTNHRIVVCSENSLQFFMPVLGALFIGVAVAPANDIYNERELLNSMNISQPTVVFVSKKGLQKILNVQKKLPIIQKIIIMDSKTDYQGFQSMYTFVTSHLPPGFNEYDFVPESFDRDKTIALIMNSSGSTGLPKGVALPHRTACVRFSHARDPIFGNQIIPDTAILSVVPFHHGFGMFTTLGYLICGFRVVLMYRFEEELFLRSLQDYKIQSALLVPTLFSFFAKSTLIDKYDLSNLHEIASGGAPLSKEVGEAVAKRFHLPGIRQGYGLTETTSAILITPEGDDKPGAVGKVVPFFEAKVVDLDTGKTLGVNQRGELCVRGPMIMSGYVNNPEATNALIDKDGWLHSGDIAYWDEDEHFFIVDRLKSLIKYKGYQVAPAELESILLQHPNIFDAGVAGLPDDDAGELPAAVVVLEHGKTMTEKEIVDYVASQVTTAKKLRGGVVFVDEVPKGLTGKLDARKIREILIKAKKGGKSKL

As to `Nc1c(Oc2ccccc2)cc(O)c2c1C(=O)c1ccccc1C2=O`, the Potency entry in [1], in [2], in [3], in assay [5], in [6] and in assay [7] was “inactive” each time. Moreover, the Potency entry in assay [9] was “inactive”. Besides, the Potency in assay [4] was 3.09 µM (active); in assay [8] it was 6.68 µM (active).
Turning to `O=C1C=CC(=O)c2ccccc21`, the Potency in assay [1] was 9.77 µM (active); in assay [2], 15.4 µM (active); in assay [3], 27.3 µM (active); in [10] it was 61.1 µM (active); in assay [4], 20 µM (active); in assay [5] it was 54.5 µM (active). Further, the Potency is 43.3 µM (active) in assay [6], 61.1 µM (active) in assay [9] and 34.4 µM (active) in assay [11]. The Potency result in assay [8] is “inactive”.
With `Oc1ccc2ccc3cccc4ccc1c2c34`, the Potency in [1] was 49 µM (active); in [4] it was 79.6 µM (active); in assay [8] it was 61.1 µM (active). For the same compound, the Potency result in [2], in assay [3], in assay [10], in [6], in assay [7] and in assay [9] was “inactive” throughout. In addition, the Potency result in assay [12] was “inactive”.
As to `N#CCc1ccc(Cl)cc1`, the Potency entry in assay [1], in assay [2], in [3], in [10], in assay [4] and in [5] was “inactive” in each case. In addition, the Potency entry in assay [6], in assay [9], in assay [11] and in assay [13] was “inactive” throughout.
On to `CC(C)(c1ccc(O)c(-c2ccccc2)c1)c1ccc(O)c(-c2ccccc2)c1`, for which the Potency in [1] was 24.5 µM (active); in assay [2] it was 54.5 µM (active); in assay [3], 54.5 µM (active); in [10] it was 61.1 µM (active); in assay [5], 54.5 µM (active); in [6] it was 68.6 µM (active). Also, the Potency in [8] was 17.2 µM (active); in [11] it was 48.6 µM (active). Further, the Potency result in assay [4] and in assay [13] was “inactive” each time.
Turning to `N#CSCSC#N`, the Potency in assay [1] is 17.8 µM (active) and 17.2 µM (active); in assay [2], 27.9 µM (active) and 30.3 µM (active); in [3] it was 24.9 µM (active); in assay [10], 62.5 µM (active) and 60.5 µM (active); in assay [6], 27.9 µM (active) and 27 µM (active); in assay [7] it was 19.8 µM (active) and 24.1 µM (active). Also, the Potency result in assay [4], in [8], in assay [11] and in assay [13] was “inactive” throughout.
For `COS(=O)(=O)c1ccc(C)cc1`, the Potency result in assay [1], in assay [2], in [3], in [10], in assay [4] and in [6] was “inactive” throughout. Also, the Potency entry in [9] and in assay [12] was “inactive” in each case.
`CC(C)C1CCC(Cc2ccc(Cl)cc2)C1(O)Cn1cncn1` (configuration not stated): the Potency is 54.4 µM (active) in assay [1]; 60.5 µM (active) in assay [2]; 42.8 µM (active) in [3]; 53.9 µM (active) in [10]; 15.2 µM (active) in assay [11]; 48.1 µM (active) in [12]. Moreover, the Potency entry in [4], in assay [8] and in assay [13] was “inactive” each time.
`Cc1ccc(C(=O)Cl)cc1`: the Potency entry in assay [1], in assay [2], in assay [3], in assay [10], in assay [5] and in assay [6] was “inactive” each time. Moreover, the Potency result in [7], in assay [8], in assay [9], in [11], in assay [13] and in assay [12] was “inactive” throughout.
`CCCCCCCCCCBr`: the Potency entry in assay [1], in assay [2], in [3], in assay [10], in assay [4] and in assay [5] was “inactive” in each case. Besides, the Potency entry in assay [6], in [11] and in assay [13] was “inactive” throughout.
